# Laboratory results reported in PubChem BioAssay (Tox21).
# Inconclusive results are not listed. A call without a number means that no potency is given here. Activity calls are given as the source filed them. Calls come from the whole dose curve.
# Molecular target: Thyrotropin receptor (Homo sapiens) (UniProt P16473)
# Test: qHTS assay to identify small molecule antagonists of the thyroid stimulating hormone receptor (TSHR) signaling pathway (AID 1259385); note: nearly all actives have a fitted effect of over 20% in size
# Settings: TSHR-HEK293 cAMP HTRF, TSH-stimulated antagonist mode; series mostly up to 92.4 µM
# Summary of the method: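 TSHR-HEK293 cells were plated and held 18 h at 37C/5% CO2, then given compound plus Ro20-1724 and stimulated with TSH at 1.5 ng/mL final. After 30 min at room temperature, cAMP was detected with cAMP-d2/anti-cAMP-cryptate (1 h) by fluorescence.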
# Potency is the fitted concentration of half-maximal effect.
# Chain of Thyrotropin receptor (Homo sapiens) (P16473 whole entry, looked up): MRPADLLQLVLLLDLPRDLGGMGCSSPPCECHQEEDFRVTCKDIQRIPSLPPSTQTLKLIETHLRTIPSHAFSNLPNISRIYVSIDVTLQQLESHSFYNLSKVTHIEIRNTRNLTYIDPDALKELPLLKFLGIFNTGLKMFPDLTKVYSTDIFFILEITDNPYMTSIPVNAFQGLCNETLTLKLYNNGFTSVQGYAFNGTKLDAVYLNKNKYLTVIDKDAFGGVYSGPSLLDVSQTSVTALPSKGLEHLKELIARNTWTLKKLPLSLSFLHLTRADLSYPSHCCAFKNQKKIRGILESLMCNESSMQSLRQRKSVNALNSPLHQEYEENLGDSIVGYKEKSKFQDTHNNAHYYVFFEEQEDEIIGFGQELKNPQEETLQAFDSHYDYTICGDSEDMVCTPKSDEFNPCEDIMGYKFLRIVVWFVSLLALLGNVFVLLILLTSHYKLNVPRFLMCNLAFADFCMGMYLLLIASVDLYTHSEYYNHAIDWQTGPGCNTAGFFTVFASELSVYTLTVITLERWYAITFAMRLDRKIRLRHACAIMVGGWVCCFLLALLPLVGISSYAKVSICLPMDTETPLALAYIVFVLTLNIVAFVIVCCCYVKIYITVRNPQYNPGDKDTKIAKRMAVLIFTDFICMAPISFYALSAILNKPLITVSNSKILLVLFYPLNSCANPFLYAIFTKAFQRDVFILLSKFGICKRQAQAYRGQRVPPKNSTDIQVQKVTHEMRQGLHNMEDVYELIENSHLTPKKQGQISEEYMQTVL
SMILES,Potency,"activity change, negative = inhibition"
Cc1ccc([N+](=O)[O-])c(N)c1,inactive,–
CCCCCCCCc1ccc(S(=O)(=O)O)cc1,inactive,–
Cc1c(-c2ccccc2)oc2c(C(=O)OCCN3CCCCC3)cccc2c1=O,23.7 µM (active),–
CCN(CC)CCOc1ccc(Cc2ccccc2)cc1,29.8 µM (active),–
CN1CCN(C2=Nc3cc(F)ccc3Cc3ccccc32)CC1,inactive,–
CC(C)Nc1nc(N)nc(Cl)n1,inactive,–
CC(=O)Nc1ccc(C)c(Cl)c1,inactive,–
Cc1nc(-c2ccccn2)ncc1C(=O)Nn1cc(C)c2cc(F)ccc21,inactive,–
Oc1ccccc1F,inactive,–
CC(C)OC(C)C,inactive,–
OCC(CBr)(CBr)CBr,inactive,–
COC(=O)c1ccc2cc(C(=O)OC)ccc2c1,–,-1.02% [at 19 µM] (inactive)
Cc1ccc([N+](=O)[O-])cc1Cl,inactive,–
CN(CC1(C)CCCO1)S(=O)(=O)c1ccc(Cl)c(S(N)(=O)=O)c1 (stereo unspecified),inactive,–
CC(C)(CO)[C@@H](O)C(=O)NCCC(=O)O,inactive,–
C=CC1CO1 (stereo unspecified),inactive,–
CC[C@H]1CC[C@H](NCc2cc3c(cc2OC)[C@H]2C[C@H]2C(=O)N3C)[C@H](c2ccccc2)N1,inactive,–
CN1[C@@H]2CC[C@H]1CC(OC(=O)c1c[nH]c3ccccc13)C2 (stereo partly specified),inactive,–
ClC(Cl)Cl,inactive,–
COC(=O)C(C)O (stereo unspecified),inactive,–
CN(C)CC[C@@H](c1ccc(Cl)cc1)c1ccccn1,inactive,–
